HTR5A inv ctr – HTR5A inverse agonists in luminescence cell assay, primary screen, counter-screen for OPRM1-OPRD1 heterodimer inverse agonist project, full-deck HTS; inhibition, % at 9.3 µM; 5-hydroxytryptamine receptor 5A (Homo sapiens), P47898; HTR5A cell line, inverse agonism; 340,000 compounds, 0.083% hits; AID 504634, 2011; in the data active = inhibition mostly above about 23%, no sharp cut-off; inactive = mostly below about 18%;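 also: 0% = cells with DMSO and 100% = no-cell wells with DMSO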
Target sequence (P47898 whole entry, looked up): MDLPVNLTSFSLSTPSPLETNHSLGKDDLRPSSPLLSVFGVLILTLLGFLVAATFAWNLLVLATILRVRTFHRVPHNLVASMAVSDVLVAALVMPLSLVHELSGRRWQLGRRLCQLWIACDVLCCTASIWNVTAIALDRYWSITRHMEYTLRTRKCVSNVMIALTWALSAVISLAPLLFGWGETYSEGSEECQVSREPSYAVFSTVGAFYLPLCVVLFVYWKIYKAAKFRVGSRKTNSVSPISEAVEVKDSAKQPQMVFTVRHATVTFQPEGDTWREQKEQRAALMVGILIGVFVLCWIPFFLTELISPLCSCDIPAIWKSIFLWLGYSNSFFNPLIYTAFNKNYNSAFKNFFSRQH
OPRM1-OPRD1 inv – inverse agonists of MOR-DOR heterodimerization, primary screen, cell-based, luminescence; inhibition, % at 9.3 µM; cell-based MOR-DOR heterodimer luminescence, inverse agonism; Mu-type opioid receptor (Homo sapiens) + Delta-type opioid receptor (Homo sapiens), …; 340,000 compounds, 0.21% hits; in the data active = inhibition above about 22%, passing the limit was not always enough;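 also: 0% = cells with DMSO and 100% = wells without cells with DMSO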
MOR-DOR ag – agonists of OPRM1-OPRD1 heterodimerization, primary screen, cell-based, luminescence; cells; AID 504326, 2011; Mu-type opioid receptor (Homo sapiens) + Delta-type opioid receptor (Homo sapiens), …; activation, % at 9.3 µM; 340,000 compounds, 0.3% hits; in the data active = activation above about 18%;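 also: 0% = vehicle-treated cells and 100% = reference agonist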
HTR5A ag – HTR5A agonists in luminescence cell assay, primary screen, counter-screen for OPRM1-OPRD1 heterodimer agonist project, full-deck HTS | 340,000 compounds, 0.61% hits | activation, % at 9.3 µM | 5-hydroxytryptamine receptor 5A (Homo sapiens), P47898 | cell-based | AID 504692, 2011; in the data active = activation mostly above about 9.5%, no sharp cut-off; inactive = mostly below about 7.6%;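 also: 0% = cells with vehicle only and 100% = reference agonist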
The depositor's hits bear a star. Sampled rows, rich in hits. Any-hit rate of the full collection: about 1.1%.

SMILES	HTR5A inv ctr	OPRM1-OPRD1 inv	MOR-DOR ag	HTR5A ag
CCCC(=O)Nc1ccc2c(c1)nc(CN1CCN(C(=O)OCC)CC1)n2CC	-34	11	-2	9.8*
CCN(CC)S(=O)(=O)c1cc(C(=O)OC(C)C(=O)NCc2ccco2)ccc1C (stereo not drawn)	-3	5	-1	1
COc1cc(C#Cc2c(-c3cncn3C)n(C)c3ccc(-c4cnc(OC)nc4)cc23)cc(OC)c1	-44	-5	1	12*
CCOC(=O)C1CCCN(C(=O)C2c3ccccc3Oc3ccccc32)C1 (stereo not drawn)	14	2	0	12*
CCCCOc1ccc(-c2c(C(=O)Nc3ccccc3)c(C)[nH]c(=S)c2C#N)cc1	-35	-23	3	14*
COc1ccc(Nc2nc(N)nc(CCl)n2)cc1	-176	-108	21*	48*
CCN(CC(=O)N1CCCC1)S(=O)(=O)c1cc(C)ccc1OC	0	14	-3	0
Cc1nn(-c2ccccn2)c2c1C(c1ccccc1Cl)C1=C(N2)c2ccccc2C1=O (stereo not drawn)	-13	26*	-4	3
CN1CCN(c2ccccc2NC(=O)COc2ccccc2)CC1	-22	-3	1	2
Cc1cc(=O)oc2cc(OC(C(=O)O)c3ccccc3)ccc12 (stereo not drawn)	-41	4	-1	11*
NC(=S)N/N=C/c1ccc(-c2cc(Cl)c(Cl)cc2Cl)o1	-30	-27	5	12*
COc1cccc(OCc2nn[nH]n2)c1	5	18	-4	-1
COC(=O)c1cc(C)nc2c1C(=O)C(=O)C=C2N1CCOCC1	-22	-123	26*	6
CC[C@]12c3[nH]c4cc(-c5ccco5)ccc4c3CCN1C(=O)[C@@H](CC(=O)NCc1cccc(C(F)(F)F)c1)C[C@@H]2C(=O)N1CCN(C(=O)c2ccco2)CC1	-12	-1	0	3.5*
COc1ccc(C)cc1-n1c(SCC(=O)NCC2CCCO2)nc2c([nH]c3ccccc32)c1=O (stereo not drawn)	-15	-3	1	2
COc1ccc(C(=O)NC(=S)Nc2nnn(C)n2)cc1	21	27	-6	-3
COc1ccc2ccccc2c1/C=N/NC(=O)c1sc(N)c(C#N)c1C	-39	-129	24*	8
CN1CCN(C(=O)C2CC(=O)N(c3ccc(Cl)cc3)C2)CC1 (stereo not drawn)	-1	8	-1	3
COc1ccc(/C=N\NC(=O)CNC(=O)C(c2ccccc2)c2ccccc2)cc1[N+](=O)[O-]	-14	-4	1	5
COc1ccc(C(C(=O)NC2CCCCC2)N(C(=O)CCl)c2ccc(OC)cc2)cc1 (stereo not drawn)	-112	-349	65*	50*
CCC(CN(C)C)Oc1cc(NCc2ccccc2)c2ncn(C(C)C)c2c1 (stereo not drawn)	-63	-140	24*	21*
COc1ccc(NC(=O)CCOc2ccccc2)cc1	-1	6	-1	0
CCCn1c(C)cc(C(=O)COC(=O)c2cc(S(=O)(=O)NCC(C)C)c(Cl)cc2Cl)c1C	-10	0	0	14*
O=C(NCc1cccc(F)c1)c1cccc(OC2CCN(C(=O)C3CC3)CC2)c1	-12	3	0	0
CCCCOC(=O)Nc1ccc(N2CCCCC2)cc1	6	-10	2	9.6*
SMILES	HTR5A inv ctr	OPRM1-OPRD1 inv	MOR-DOR ag	HTR5A ag
CSc1nnc(-c2ccccc2Cl)n1N	14	4	-1	1
O=C(c1ccccc1)N1CCCOC1c1ccccc1 (stereo not drawn)	-5	-2	0	1
CN(Cc1ccccc1)C(=O)c1ccc(NC(=O)Cc2ccc(NC(=O)C3CCCN(C(=O)C4CCCCC4)C3)cc2)cc1 (stereo not drawn)	-13	1	0	3
CC(=O)CSc1ccc(S(=O)(=O)N2CCN(C)CC2)cn1	-4	15	-4	1
CC(C)Cn1c(=O)c(C(=O)Nc2ccccc2S(N)(=O)=O)c(O)c2ccccc21	-4	-12	2	9
CCCNC(=O)COC(=O)/C=C/c1ccco1	20	5	-1	-8
CCCOc1ccccc1-c1nc2c([nH]1)c(=O)[nH]c(=O)n2C	-3	2	-1	13*
CNC(=O)c1nnsc1S(=O)c1ccc(Cl)cc1 (stereo not drawn)	9	15	-3	-3
O=C(COC(=O)C1=COCCO1)NCc1ccc(Cl)cc1	-36	7	-1	13*
Cc1csc(SCC(=O)N2CCN(S(=O)(=O)c3ccc(Cl)cc3)CC2)n1	2	-8	1	-1
Cc1ccc(S(=O)(=O)Nc2ccc(NC(=O)Nc3cccc(C(F)(F)F)c3)cc2)cc1	-8	-144	28*	21*
COc1ccc(NC(=O)N2CCCC(c3nc(-c4ccc(C(C)C)cc4)no3)C2)cc1 (stereo not drawn)	-39	-38	7	12*
C=C(C(=O)Oc1c(C(C)(C)C)cccc1C(C)(C)C)c1ccccc1	1	-10	2	0
COc1ccc(C(F)(F)F)cc1N/C=C/c1nnnn1-c1ccc2ccccc2c1	-41	-4	1	12*
O=[n+]1cc(-c2ccccc2)n([O-])c2c1CCCCC2	-41	-1	0	11*
CCN(C1CCCCC1)S(=O)(=O)c1c(C)n(C)c(=O)n(C)c1=O	10	11	-2	-3
CC1CCN(Cc2c(C(=O)N/N=C/c3ccc(C(F)(F)F)cc3)nnn2-c2nonc2N)CC1	-9	-8	1	4
CCOc1ccc(N(CC(=O)NCc2ccc(F)cc2)C(=O)CCC(=O)Nc2nccs2)cc1	-11	-7	1	13*
O=C(Nc1ccccc1F)c1ccc(Br)o1	13	16	-3	13*
Nc1cc(C(F)(F)F)ccc1C(=O)O	12	4	-1	-4
CCCCNC(=S)NNC(=O)CCn1nc(C)c(Br)c1C	49*	76*	-14	-10
Cc1ccc(/C=N/NC(=O)CSc2nnc(-c3ccc(Cl)cc3)n2-c2ccccc2)o1	-49	-90	17	14*
COc1ccccc1OCCC(=O)OCC(=O)Nc1ccc2c(c1)OCCO2	-35	18	-3	8.6*
O=C(CSc1ccc2c(c1)OCCO2)Nc1ccc(Br)cn1	-19	7	-1	11*
CCN1C(=O)C(CC(=O)Nc2ccc(F)cc2)N(Cc2ccco2)C1=S (stereo not drawn)	6	13	-3	-3
